Source: PubChem BioAssay (NCATS)
“And” between values parts separate entries of the source, which are not always exact repeats. Equal entries are not always repeated. Records with an inconclusive call do not appear. Entries that show only a call come without a potency. The source made the active and inactive calls. Unless noted, calls come from the whole dose curve; as a rule, active = well fitted curve in the direction sought with a large enough effect; inconclusive = small, poorly fitted or top-dose-only effect, or another doubt; inactive = no such curve, though single readings can be large; an effect the other way counts as inactive or inconclusive.

Legend:
[1] = qHTS for Inhibitors of the Functional Ribonucleoprotein Complex (vRNP) of Lassa (LASV) Arenavirus: Viability assay - alamar blue signal for LASV Primary Screen (AID 1347083; calls by dose curve; tested in HEK293 reporter line; note: nearly all actives have a fitted effect of over 80% in size); details: cell viability, alamar blue fluorescence (LASV minigenome counter-screen); series mostly up to 57.5 µM
[2] = qHTS for Inhibitors of the Functional Ribonucleoprotein Complex (vRNP) of Lymphocytic Choriomeningitis Arenaviruses (LCMV): Viability assay - alamar blue signal for LCMV Primary Screen (AID 1347085; calls by dose curve; tested in HEK293 reporter line; note: nearly all actives have a fitted effect of over 80% in size); details: alamar blue viability counter-screen, LCMV vRNP screen cells; series mostly up to 57.5 µM
[3] = target: Nucleoprotein (Lymphocytic choriomeningitis virus (strain Armstrong)) (UniProt P09992); experiment: qHTS for Inhibitors of the Functional Ribonucleoprotein Complex (vRNP) of Lymphocytic Choriomeningitis Arenaviruses (LCMV): LCMV Primary Screen - GLuc reporter signal (AID 1347086; calls by dose curve; note: nearly all actives have a fitted effect of over 70% in size); details: LCMV minigenome vRNP cell assay, Gaussia luciferase reporter; series mostly up to 57.5 µM
[4] = qHTS of pediatric cancer cell lines to identify multiple opportunities for drug repurposing: Primary screen for TC32 cells (AID 1347089); details: TC32 Ewing sarcoma viability, CellTiter-Glo luminescence, 48 h; series mostly up to 45.8 µM; note: nearly all actives have a fitted effect of over 60% in size
Method in brief: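 Luminescent ATP read-out (CellTiter-Glo) of metabolically active TC32 cells after 48 h exposure. Concentration-response curves came from 11-point (MIPE, 0.78 nM–46 µM) or 8-point (NPC, 0.59 nM–46 µM) primary titrations; follow-up used 11 points.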

[5] = qHTS of pediatric cancer cell lines to identify multiple opportunities for drug repurposing: Primary screen for DAOY cells (AID 1347090); details: DAOY medulloblastoma viability, CellTiter-Glo luminescence, 48 h; series mostly up to 46 µM; note: nearly all actives have a fitted effect of over 55% in size
Method in brief: (§1)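 Eight- or eleven-point concentration series, 48 h treatment at 37 degrees C in growth media; readout CellTiter-Glo luminescence. Potency and efficacy were taken from the concentration-response curves.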

[6] = qHTS of pediatric cancer cell lines to identify multiple opportunities for drug repurposing: Primary screen for SJ-GBM2 cells (AID 1347091); details: SJ-GBM2 viability, CellTiter-Glo luminescence, 48 h; series mostly up to 46 µM; note: potency is the fitted concentration of half-maximal effect
Method in brief: as §1

[7] = qHTS of pediatric cancer cell lines to identify multiple opportunities for drug repurposing: Primary screen for A673 cells (AID 1347092); details: A673 Ewing sarcoma viability, CellTiter-Glo ATP luminescence, 48 h; series mostly up to 46 µM; note: nearly all actives have a fitted effect of over 45% in size; note: potency is the fitted concentration of half-maximal effect
Method in brief: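 Cell viability of A673 measured by CellTiter-Glo ATP luminescence after 48 hours compound exposure. Dilution series spanned 0.78 nM to 46 µM (MIPE, 11-point) or 0.59 nM to 46 µM (NPC, 8-point); bortezomib 2.3 uM positive control.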

[8] = qHTS of pediatric cancer cell lines to identify multiple opportunities for drug repurposing: Primary screen for SK-N-MC cells (AID 1347093); details: SK-N-MC viability, CellTiter-Glo luminescence, 48 h; series mostly up to 46 µM; note: potency is the fitted concentration of half-maximal effect
Method in brief: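 Metabolically active cells were quantified by ATP-dependent luminescence (CellTiter-Glo, 15 min at room temperature) following 48 h treatment. Cells had been plated at 500-1,000 per well and settled for 5 h beforehand.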

[9] = qHTS of pediatric cancer cell lines to identify multiple opportunities for drug repurposing: Primary screen for BT-37 cells (AID 1347094); details: BT-37 viability, CellTiter-Glo luminescence, 48 h; series mostly up to 57.3 µM
Method in brief: (§2)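 Primary screen of approved and investigational compounds on cells in growth media at 37 degrees C, 5% CO2. MIPE set at 11-point and NPC set at 8-point dilutions; viability scored by ATP-based luminescence at 48 hours.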

[10] = qHTS of pediatric cancer cell lines to identify multiple opportunities for drug repurposing: Primary screen for NB-EBc1 cells (AID 1347095); details: NB-EBc1 neuroblastoma viability, CellTiter-Glo luminescence, 48 h; series mostly up to 46 µM; note: potency is the fitted concentration of half-maximal effect
Method in brief: as §2

[11] = qHTS of pediatric cancer cell lines to identify multiple opportunities for drug repurposing: Primary screen for Saos-2 cells (AID 1347097); details: Saos-2 viability, CellTiter-Glo ATP luminescence, 48 h; series mostly up to 46 µM; note: nearly all actives have a fitted effect of over 40% in size
Method in brief: as §2

[12] = qHTS of pediatric cancer cell lines to identify multiple opportunities for drug repurposing: Primary screen for SK-N-SH cells (AID 1347098); details: SK-N-SH viability, CellTiter-Glo luminescence, 48 h; series mostly up to 57 µM;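 note: DMSO served as neutral control and bortezomib at 2.3 µM as positive control; nearly all actives have a fitted effect of over 65% in size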
Method in brief: (§3)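 Cells (500-1,000/well) rested 5 h, then received compounds for 48 h; metabolically active cells were measured by CellTiter-Glo luminescence. Final concentrations spanned up to 46 µM (MIPE, 11-point) or 0.59 nM-46 µM (NPC, 8-point) in primary screens, 11-point in follow-ups.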

[13] = qHTS of pediatric cancer cell lines to identify multiple opportunities for drug repurposing: Primary screen for NB1643 cells (AID 1347099); details: NB1643 neuroblastoma viability, CellTiter-Glo luminescence, 48 h; series mostly up to 46 µM; note: nearly all actives have a fitted effect of over 50% in size
Method in brief: as §2

[14] = qHTS of pediatric cancer cell lines to identify multiple opportunities for drug repurposing: Primary screen for LAN-5 cells (AID 1347100); details: LAN-5 neuroblastoma viability, CellTiter-Glo luminescence, 48 h; series mostly up to 46 µM; note: potency is the fitted concentration of half-maximal effect
Method in brief: (§4)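 Cells (500-1,000/well) in growth media were settled 5 h at 37 degrees C, then given compounds for 48 h. Viability was read as CellTiter-Glo luminescence. Primary runs used MIPE at 11 points (0.78 nM-46 µM) and NPC at 8 points (0.59 nM-46 µM); follow-ups used 11 points.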

[15] = qHTS of pediatric cancer cell lines to identify multiple opportunities for drug repurposing: Primary screen for Rh18 cells (AID 1347102); details: Rh18 rhabdomyosarcoma viability, CellTiter-Glo luminescence, 48 h; series mostly up to 46 µM; note: nearly all actives have a fitted effect of over 65% in size
Method in brief: as §4

[16] = qHTS of pediatric cancer cell lines to identify multiple opportunities for drug repurposing: Primary screen for RD cells (AID 1347104); details: RD rhabdomyosarcoma viability, CellTiter-Glo luminescence, 48 h; series mostly up to 46 µM; note: nearly all actives have a fitted effect of over 55% in size
Method in brief: as §2

[17] = qHTS of pediatric cancer cell lines to identify multiple opportunities for drug repurposing: Primary screen for MG 63 (6-TG R) cells (AID 1347105); details: MG 63 (6-TG R) viability, CellTiter-Glo, 48 h; series mostly up to 46 µM; note: nearly all actives have a fitted effect of over 50% in size
Method in brief: as §2

[18] = qHTS of pediatric cancer cell lines to identify multiple opportunities for drug repurposing: Primary screen for BT-12 cells (AID 1347101); details: BT-12 viability, CellTiter-Glo luminescence, 48 h; series mostly up to 57.3 µM; note: nearly all actives have a fitted effect of over 25% in size
Method in brief: as §3

[19] = qHTS of pediatric cancer cell lines to identify multiple opportunities for drug repurposing: Primary screen for OHS-50 cells (AID 1347103); details: OHS-50 osteosarcoma viability, CellTiter-Glo luminescence, 48 h; series mostly up to 57.3 µM; note: nearly all actives have a fitted effect of over 40% in size
Method in brief: as §3

[20] = qHTS of pediatric cancer cell lines to identify multiple opportunities for drug repurposing: Primary screen for U-2 OS cells (AID 1347096); details: U-2 OS viability, CellTiter-Glo luminescence, 48 h; series mostly up to 46 µM; note: nearly all actives have a fitted effect of over 50% in size
Method in brief: as §4

Chain of Nucleoprotein (Lymphocytic choriomeningitis virus (strain Armstrong)) (P09992 whole entry, looked up): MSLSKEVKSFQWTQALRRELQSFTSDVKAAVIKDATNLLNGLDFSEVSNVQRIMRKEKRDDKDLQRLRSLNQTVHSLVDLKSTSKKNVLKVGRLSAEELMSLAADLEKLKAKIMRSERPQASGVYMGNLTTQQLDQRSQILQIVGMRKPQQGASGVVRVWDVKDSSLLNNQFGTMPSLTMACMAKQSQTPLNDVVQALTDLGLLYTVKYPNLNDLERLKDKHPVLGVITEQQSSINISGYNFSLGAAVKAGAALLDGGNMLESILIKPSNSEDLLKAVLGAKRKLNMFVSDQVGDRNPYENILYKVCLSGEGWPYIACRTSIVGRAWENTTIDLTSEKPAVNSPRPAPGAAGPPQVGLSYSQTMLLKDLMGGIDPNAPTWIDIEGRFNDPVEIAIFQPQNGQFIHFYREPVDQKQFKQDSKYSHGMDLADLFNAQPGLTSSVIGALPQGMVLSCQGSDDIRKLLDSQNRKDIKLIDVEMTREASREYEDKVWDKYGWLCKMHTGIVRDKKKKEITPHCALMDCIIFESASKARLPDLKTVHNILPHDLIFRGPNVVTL

| SMILES | Potency [1] | Potency [2] | Potency [3] | Potency [4] | Potency [5] | Potency [6] | Potency [7] | Potency [8] | Potency [9] | Potency [10] | Potency [11] | Potency [12] | Potency [13] | Potency [14] | Potency [15] | Potency [16] | Potency [17] | Potency [18] | Potency [19] | Potency [20] |
| --- | --- | --- | --- | --- | --- | --- | --- | --- | --- | --- | --- | --- | --- | --- | --- | --- | --- | --- | --- | --- |
| C[C@@H]1CC2=CC(=O)CC[C@@H]2[C@H]2CC[C@@]3(C)[C@@H](CC[C@]3(C)O)[C@@H]21 | inactive | inactive | inactive | inactive | inactive | inactive | inactive | inactive | inactive | inactive | inactive | inactive | inactive | inactive | inactive | inactive | inactive |  |  |  |
| CCOP(=S)(OCC)Oc1ccc2c(C)c(Cl)c(=O)oc2c1 | inactive | inactive | inactive | inactive | inactive | inactive | 0.001 µM (active) | inactive | inactive |  | inactive |  | inactive |  | inactive | inactive |  | inactive | inactive |  |
| COc1cccc([C@@]2(O)CCCC[C@@H]2CN(C)C)c1 | inactive | inactive | inactive | inactive | inactive | inactive | inactive |  | inactive | inactive | inactive | inactive | inactive | inactive | inactive | inactive | inactive | inactive | inactive | inactive |
| CC(Cc1ccccc1)NCCn1cnc2c1c(=O)n(C)c(=O)n2C (centres undefined) | inactive | inactive | inactive | inactive | inactive | inactive | inactive |  | inactive | inactive | inactive | inactive | inactive | inactive | inactive | inactive | inactive |  | inactive | inactive |
| CCc1cc2c(s1)-n1c(C)nnc1CN=C2c1ccccc1Cl | inactive | inactive | inactive | inactive | inactive | inactive | inactive | inactive | inactive | inactive | inactive | inactive |  | inactive | inactive | inactive | inactive | inactive |  |  |
| CC(C(=O)c1ccccc1)N(C)C (centres undefined) | inactive | inactive | inactive | inactive | inactive | inactive | inactive | inactive | inactive | inactive | inactive | inactive | inactive | inactive | inactive | inactive | inactive | inactive | inactive |  |
| O=C(O)CCCc1ccc(N(CCCl)CCCl)cc1 | inactive | inactive | inactive | inactive | inactive | 13.2 µM (active) | inactive | 20.9 µM (active) |  | 11.9 µM (active) and 1.05 µM (active) | inactive | inactive | inactive | 9.44 µM (active) | inactive | inactive | inactive | inactive |  |  |
| C[N+]1(CCF)[C@@H]2CC[C@H]1CC(OC(=O)C(O)(c1ccccc1)c1ccccc1)C2 (some centres undefined) | inactive | inactive | inactive | inactive | inactive | inactive | inactive |  | inactive | inactive | inactive | inactive |  | inactive | inactive | inactive |  | inactive | inactive | inactive |
| COC(=O)[C@@H](N)CCCN/C(N)=N/[N+](=O)[O-] | inactive | inactive | inactive | inactive | inactive | inactive | inactive | inactive | inactive | inactive | inactive | inactive | inactive | inactive | inactive | inactive | inactive | inactive | inactive |  |
| c1ccc(CN2CCNCC2)cc1 | inactive | inactive | inactive | inactive | inactive | inactive | inactive |  | inactive | inactive | inactive | inactive | inactive | inactive | inactive | inactive | inactive | inactive | inactive | inactive |
| CCN[C@H](C)Cc1cccc(C(F)(F)F)c1 | inactive | inactive | inactive | inactive | inactive | inactive | inactive | inactive | inactive | inactive | inactive |  | inactive | inactive | inactive | inactive | inactive | inactive | inactive |  |
| C#C[C@]1(O)CC[C@H]2[C@@H]3CCC4=CC(=O)CC[C@]4(C)[C@H]3CC[C@@]21C | inactive | inactive | inactive | inactive | inactive | inactive | inactive |  | inactive | inactive | inactive | inactive | inactive | inactive | inactive | inactive | inactive | inactive | inactive | inactive |
| O=c1[nH]oc2c1CCNC2 | inactive | inactive | inactive | inactive | inactive | inactive | inactive |  | inactive | inactive | inactive | inactive | inactive | inactive | inactive | inactive | inactive | inactive | inactive | inactive |
| [N-]=[N+]=CC(=O)OC[C@H](N)C(=O)O | inactive | inactive | inactive | inactive | inactive | inactive | inactive | inactive | inactive | inactive | inactive | inactive |  | inactive | inactive | inactive | inactive | inactive | inactive |  |
| C[C@]12CCC(=O)C=C1CC[C@@H]1[C@@H]2CC[C@]2(C)C(=O)CC[C@@H]12 | inactive | inactive | inactive | inactive | inactive | inactive | inactive |  | inactive | inactive | inactive | inactive | inactive | inactive | inactive | inactive | inactive | inactive |  | inactive |
